Assay outcomes as filed in PubChem.
HPGD inh: inhibitors of human 15-hydroxyprostaglandin dehydrogenase (HPGD) | purified HPGD, NADH fluorescence kinetic, PGE2 substrate | actives 4.3% (n = 150,000) | AID 894 | Potency, µM, without a hit: at the highest dose activity change, negative = inhibition, hits mostly inhibitors; further: potency means the concentration at half of the fitted maximal effect
Target sequence (P15428 whole entry, looked up): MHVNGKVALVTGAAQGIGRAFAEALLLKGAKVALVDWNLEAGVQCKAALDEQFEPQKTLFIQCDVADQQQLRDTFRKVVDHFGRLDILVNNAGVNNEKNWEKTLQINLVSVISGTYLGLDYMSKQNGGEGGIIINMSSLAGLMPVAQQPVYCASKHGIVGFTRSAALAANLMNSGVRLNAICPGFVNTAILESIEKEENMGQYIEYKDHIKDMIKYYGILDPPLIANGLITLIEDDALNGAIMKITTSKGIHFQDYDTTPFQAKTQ
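NADH formation kinetics: reaction with 30 uM PGE2 and 1 mM NAD+ (final), 20 nM enzyme, Tris-HCl pH 8 with Tween 20, after 15 min compound preincubation at room temperature. Fluorescence change, last versus first of five reads.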
ALDH1A1 block: inhibitors of human aldehyde dehydrogenase 1A1; P00352; Purified ALDH1A1, NADH fluorescence, propionaldehyde substrate; Potency, µM (titrated, usually from 75.3 µM), inactives show at the highest dose activity, negative = inhibition, most hits filed as inhibitors; actives 7.3% (n = 220,000);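 further: potency means the concentration at half of the fitted maximal effect; plate controls were no enzyme wells and a reference inhibitor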
Target sequence (P00352 whole entry, looked up): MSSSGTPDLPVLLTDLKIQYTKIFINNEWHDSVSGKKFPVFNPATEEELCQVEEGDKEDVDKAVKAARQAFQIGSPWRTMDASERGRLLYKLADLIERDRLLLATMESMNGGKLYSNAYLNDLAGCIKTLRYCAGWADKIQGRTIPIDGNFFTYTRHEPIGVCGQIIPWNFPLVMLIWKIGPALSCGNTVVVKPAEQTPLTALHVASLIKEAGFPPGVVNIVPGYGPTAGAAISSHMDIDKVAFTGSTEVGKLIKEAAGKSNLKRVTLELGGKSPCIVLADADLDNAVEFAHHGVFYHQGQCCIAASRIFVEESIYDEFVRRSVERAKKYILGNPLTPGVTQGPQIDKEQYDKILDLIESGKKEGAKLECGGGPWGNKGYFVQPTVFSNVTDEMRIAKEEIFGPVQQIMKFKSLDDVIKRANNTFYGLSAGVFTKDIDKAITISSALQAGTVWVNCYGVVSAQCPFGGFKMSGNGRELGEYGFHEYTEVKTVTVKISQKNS
IMPase Li cell: IMPase inhibition in cells with lithium potentiation; CHO-M1 cells, IP1 TR-FRET (IP-One), carbachol + lithium; Potency, µM (titrated, usually from 59.4 µM), for inactives: at the highest dose activity, negative = IMPase inhibition, actives largely listed as inhibitors; actives 0.35% (n = 210,000); AID 1457; active means well fitted curve in the direction sought with a large enough effect; inconclusive means small, poorly fitted or top-dose-only effect, or another doubt; inactive means no such curve, though single readings can be large; an effect the other way counts as inactive or inconclusive;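 further: IP1 builds up when IMPase is blocked and the TR-FRET signal falls; potency means the concentration at half of the fitted maximal effect; plate controls were basal vehicle for no effect and high inhibitor control for full effect; nearly all actives have a fitted effect of over 50% in size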
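Concentration–response in CHO-M1 cells, lithium-potentiated; 30 min at 37C. IP1 detected by competitive TR-FRET after 10 min lysis at RT. Hill-fitted AC50.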
PNC inhibitor: blocks assembly of the perinucleolar compartment; PC3M PTB-GFP, PNC prevalence imaging, 16 h; active compounds read low; activity change (PNC), negative = inhibition, % at 10 µM; actives 3.1% (n = 140,000); AID 2417;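 active means readout at or below -70, meaning at least 70% loss of cells showing the perinucleolar compartment, a nuclear body marking cancer cells; inconclusive means readout between -30 and a set limit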;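 further: plate controls were DMSO wells for no effect and camptothecin positive control wells for full effect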
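Read-out is percentage of cells bearing a perinucleolar compartment, from automated 20x imaging of fixed, Hoechst-stained PC3M PTB-GFP cells. Cells were seeded 4 h, then exposed 16 h to compound (23 nl of library stock) in duplicate plates.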
IMPase cell inh: cell-permeable inhibitors of inositol monophosphatase (IMPase); P97697; CHO-M1 cells, IP1 accumulation, HTRF TR-FRET ratio; inhibition (IP1 accumulation), % at 46.1 µM; 120,000 tested, under 10 active; active means well fitted curve in the direction sought with a large enough effect in the signal ratio, not every such curve was filed as active; inconclusive means small, poorly fitted or top-dose-only effect, or a change in a side signal; inactive means no such curve, though single readings can be large or run the other way; the % refers to the signal ratio;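 further: cells stimulated with carbachol in lithium chloride buffer; plate controls were DMSO basal wells for no effect and reference inhibitor wells for full effect; higher means more IMPase inhibition seen as more IP1 and lower FRET ratio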
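Elevated IP1 in lysates lowers TR-FRET signal (665/620 ratio and 620 channel reported). Cells were CHO-M1, given carbachol (50 uM as added) plus 50mM LiCl, pH 7.4, 30 min, 37C; compounds titrated up to 46 uM; AC50 by Hill equation.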
NPSR antagonist: neuropeptide S receptor (human) antagonism, cAMP; CHO-NPSR cells, cAMP TR-FRET, antagonist mode; Potency, µM (top dose mostly 38.3 µM), inactives show top-dose activity change, negative = inhibition, actives largely listed as inhibitors; actives 1% (n = 220,000); active means well fitted curve in the direction sought with a large enough effect; inconclusive means small, poorly fitted or top-dose-only effect, or another doubt; inactive means no such curve, though single readings can be large; an effect the other way counts as inactive or inconclusive; further: potency means the concentration at half of the fitted maximal effect; nearly all actives have a fitted effect of over 50% in size
Numbers without * were called inactive; ? = inconclusive; · = no result given; ! = not confirmed by another sample; [ ] = another dose, or the depositor's remark. Only some compounds are listed: those with a hit (about 11% of all), similar ones and a draw of the others. Unless noted, the call rests on the fitted dose curve; in most records, active means well fitted inhibition curve with a large enough effect (not every such curve was filed as active); inconclusive means small, poorly fitted or top-dose-only effect, or another doubt; inactive means no such curve, though single readings can be large or run the other way. Unless noted, on the % scale 0 is the no-effect control and ±100 the full control effect.

SMILES	HPGD inh	ALDH1A1 block	IMPase Li cell	PNC inhibitor	IMPase cell inh	NPSR antagonist
c1ccc2c(c1)Cn1nnnc1-2	-17.2%	6.5%	-2.4%[38.3 µM]	-15.8	-0.4	2.0%[46.1 µM]
CCNc1c([N+](=O)[O-])ncn1C	-3.4%	1.0%	27.7%[38.3 µM]	?	?	7.2%[46.1 µM]
CCC(=O)NC(=S)Nc1ccc(-c2nc3ccc(C)cc3s2)cc1	·	-4.1%	·	-3.0	0.0	-0.2%[46.1 µM]
CC1=C(\C=C/C(C)=C/C=C\C(C)=C\C(=O)O)C(C)(C)CCC1	-7.3%	35.5µM*!	21.8%	·	4.3	·
O=C(CSc1nnc(-c2ccc(F)cc2)o1)Nc1ccc(S(=O)(=O)N2CCCCCC2)cc1	·	4.2%	·	19.9	9.4	-2.4%[46.1 µM]
O=C(CSc1nnnn1-c1ccccc1)Nc1ncc2c(n1)CC(c1ccccc1)CC2=O (configuration not stated)	-1.0%	15.5%	11.9%[38.3 µM]	?	1.5	-8.0%[46.1 µM]
CCC12C=C(/C=C/c3ccccc3)C(CC)(C1)C(c1ccccc1)CC2=O (configuration not stated)	·	10.7%[13.5 µM]	·	·	·	·
CCOc1ccc(CNCc2ccccc2Cl)cc1	·	5.1%	5.4%	·	·	4.2%
CC(C)c1ccc(/C=N/NC(=O)C(=O)NCCCN2CCOCC2)cc1	-8.0%	14.1µM*	3.8%	33.6	·	14.4%
CCOC(=O)c1sc(=S)n(-c2ccc3c(c2)OCO3)c1N	7.94µM*	10µM*	12.7%[38.3 µM]	26.8	-3.3	-0.1%[46.1 µM]
CCc1ccc(C(=O)c2cnc3ccc(OC)cc3c2N2CCN(CC)CC2)cc1	·	17.8µM*	8.9%	·	·	?
C=CCSc1nnc(NC(=O)c2cccc(S(=O)(=O)N3CCOCC3)c2)s1	3.55µM*	?	14.3%[38.3 µM]	-27.8	8.2	-2.0%[46.1 µM]
Cc1ccccc1-c1noc(N)c1C#N	-14.7%	-2.1%	7.2%[38.3 µM]	38.5	-4.3	-13.3%[46.1 µM]
CC(=O)Nc1nc(C)c(-c2csc(Nc3cccc([N+](=O)[O-])c3)n2)s1	-21.8%	-4.3%	29.3%[38.3 µM]	9.3	7.5	-15.1%[46.1 µM]
CC(C)C(=O)N(c1ccc(F)cc1)C1C=CS(=O)(=O)C1 (configuration not stated)	·	28.2µM*	·	-1.9	-0.7	-3.5%[46.1 µM]
Cc1[nH]n(-c2ccccc2)c(=S)c1C=Nc1cccc([N+](=O)[O-])c1	8.91µM*	5.62µM*	3.2%[38.3 µM]	-22.3	0.8	-8.5%[46.1 µM]
CC(C)(C)NC(=O)c1ccc2nsnc2c1	-17.5%	4.1%	-2.7%	-110.0*	·	-2.6%
O=[N+]([O-])c1ccc(-c2csc(N3CCc4ccccc4C3)n2)cc1	-6.3%	-11.2%	9.5%	-7.5	·	-4.4%
Cc1ccccc1Nc1nc(CSc2nnnn2-c2ccccc2)cs1	?	7.94µM*	8.9%[38.3 µM]	32.1	2.9	-16.8%[46.1 µM]
Cc1nc(NC(=O)COC(=O)C(NC(=O)c2ccco2)C(C)C)c(Cl)cc1Cl (configuration not stated)	-10.7%	25.1µM*	-0.6%[38.3 µM]	-5.7	-9.0	-7.1%[46.1 µM]
CN(CCc1ccccn1)C(=O)CCC1CCCN(C(=O)CCOc2ccccc2)C1 (configuration not stated)	·	11.5%	0.2%	·	·	7.4%
Cc1ccc(C(=O)NC(=S)NCC2CCCO2)cc1[N+](=O)[O-] (configuration not stated)	·	14.1µM*	4.3%	·	·	1.7%
Nc1ccccc1SCc1ccccc1	·	3.0%	1.6%	·	·	-2.8%
CC(NC(=S)Nc1cccc(F)c1)C(c1cccs1)N1CCOCC1 (configuration not stated)	·	·	·	·	·	-5.6%
COc1cc2nc(Cl)nc(N3CCN(C)CC3)c2cc1OC	·	-8.9%	-2.2%	·	·	0.0%
SMILES	HPGD inh	ALDH1A1 block	IMPase Li cell	PNC inhibitor	IMPase cell inh	NPSR antagonist
O=S(=O)(Nc1ccc(-n2cccc2)cc1)c1ccc(F)cc1	·	10µM*	14.5%	·	·	-13.4%
COc1ccc(CCNC(=O)C(=O)NCc2ccc(Cl)cc2)cc1OC	·	0.631µM*	6.2%	·	·	13.3%
CCN(CC)c1ccc(NC(=O)CN2CCN(c3ccc(F)cc3)CC2)cc1	-10.7%	-6.8%	0.5%[38.3 µM]	?	7.3	-14.1%[46.1 µM]
COC(=O)C1=C(C)NC(=O)NC1c1ccc([N+](=O)[O-])o1 (configuration not stated)	-10.4%	7.0%	1.5%	?	·	7.9%
Cn1cnnc1-c1cccc(NS(=O)(=O)c2ccc(N3CCCC3=O)cc2)c1	1.9%	-0.5%	6.5%	0.7	1.3	0.7%
IC(I)I	-13.4%	12.6µM*	4.6%	·	·	·
Cc1ccc(N=C2NC(=O)S/C2=C\c2ccco2)cc1	22.4µM*	0.0%	-9.7%	0.9	3.1	-17.7%
CN(C)c1ccc(C(=S)N2CCN(C(=S)Nc3cccc4ccccc34)CC2)cc1	·	15.8µM*	3.0%	·	·	-0.7%
O=C(COC(=O)COc1ccc(Br)cc1)NCCC1=CCCCC1	-12.2%	?	-4.1%	-28.6	-2.7	8.2%[46.1 µM]
CCOc1ccc(N(C(=O)c2cc3ccccc3oc2=O)C2C=CS(=O)(=O)C2)cc1 (configuration not stated)	·	?	1.0%	·	·	-2.0%
CCOc1cccc2cc(-c3nnc(NCc4ccc5c(c4)OCO5)s3)c(=O)oc12	?	-5.8%	-6.7%	12.3	-13.4	-24.2%
COC(=O)c1ccccc1NC(=O)CCNC(=O)Cn1cnc2ccccc2c1=O	-12.9%	-10.9%	2.9%[38.3 µM]	-23.7	4.9	2.9%[46.1 µM]
CC(Sc1nnc(NCc2ccccc2)s1)C(=O)Nc1ccc2c(c1)C(=O)c1ccccc1C2=O (configuration not stated)	14.1µM*	2.82µM*	0.7%	-24.1	·	6.8%
Cc1nc2c(sc3nc4c(cc32)COC(C)(C)C4)c(=O)n1CC(=O)NCc1ccco1	?	?	-13.9%[38.3 µM]	?	9.6	?
COc1cc(C(C)=O)ccc1COc1ccc(C(=O)OCC(=O)NC2CCS(=O)(=O)C2)cc1OC (configuration not stated)	-8.3%	0.6%	-0.8%	?	·	13.0%
CCOc1ccc(-c2csc(N)c2C(=O)OC)cc1	14.1µM*	22.4µM*	21.2%[38.3 µM]	47.4	2.1	-6.2%[46.1 µM]
CC(C)OC(=O)c1c(N)n(CCCN2CCOCC2)c2nc3ccccc3nc12	?	?	-8.6%[38.3 µM]	23.3	-11.4	-6.3%[46.1 µM]
CCCCC(c1nnnn1CC1CCCO1)N1CCN(Cc2ccccc2)CC1 (configuration not stated)	-11.1%	?	9.2%	-100.0*	1.6	9.2%[46.1 µM]
Cn1c(=O)n(CCN2CCOCC2)c(=O)c2c1nc1n2CCCN1c1ccccc1	-14.2%	-6.5%	-4.3%[38.3 µM]	-7.1	-11.1	-20.2%[46.1 µM]
O=C(N/N=C/c1c(O)n(Cc2ccccc2)c(=O)c2ccccc12)c1cccnc1	·	10µM*	2.9%	·	·	-13.9%
CC(O)CNc1nc2c(c(=O)n(C)c(=O)n2C)n1Cc1cccc(C(F)(F)F)c1 (configuration not stated)	-2.8%	-5.3%	13.5%[38.3 µM]	?	-3.3	2.6%[46.1 µM]
OCC1(Cc2cccc(C(F)(F)F)c2)CCN(Cc2cc3ccccc3o2)CC1	·	7.9%	6.1%	·	·	?
